In ChEMBL document CHEMBL1961873, “Compounds: GSK PKIS; Assays: Nanosyn kinase panel” (2012):

Key:
[1] = biological target: T1, Serine/threonine-protein kinase Nek9 (Homo sapiens) (UniProt Q8TD19); details: at 1 µM;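 also: each value is a mean percent inhibition of NEK9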
T1 sequence (whole entry): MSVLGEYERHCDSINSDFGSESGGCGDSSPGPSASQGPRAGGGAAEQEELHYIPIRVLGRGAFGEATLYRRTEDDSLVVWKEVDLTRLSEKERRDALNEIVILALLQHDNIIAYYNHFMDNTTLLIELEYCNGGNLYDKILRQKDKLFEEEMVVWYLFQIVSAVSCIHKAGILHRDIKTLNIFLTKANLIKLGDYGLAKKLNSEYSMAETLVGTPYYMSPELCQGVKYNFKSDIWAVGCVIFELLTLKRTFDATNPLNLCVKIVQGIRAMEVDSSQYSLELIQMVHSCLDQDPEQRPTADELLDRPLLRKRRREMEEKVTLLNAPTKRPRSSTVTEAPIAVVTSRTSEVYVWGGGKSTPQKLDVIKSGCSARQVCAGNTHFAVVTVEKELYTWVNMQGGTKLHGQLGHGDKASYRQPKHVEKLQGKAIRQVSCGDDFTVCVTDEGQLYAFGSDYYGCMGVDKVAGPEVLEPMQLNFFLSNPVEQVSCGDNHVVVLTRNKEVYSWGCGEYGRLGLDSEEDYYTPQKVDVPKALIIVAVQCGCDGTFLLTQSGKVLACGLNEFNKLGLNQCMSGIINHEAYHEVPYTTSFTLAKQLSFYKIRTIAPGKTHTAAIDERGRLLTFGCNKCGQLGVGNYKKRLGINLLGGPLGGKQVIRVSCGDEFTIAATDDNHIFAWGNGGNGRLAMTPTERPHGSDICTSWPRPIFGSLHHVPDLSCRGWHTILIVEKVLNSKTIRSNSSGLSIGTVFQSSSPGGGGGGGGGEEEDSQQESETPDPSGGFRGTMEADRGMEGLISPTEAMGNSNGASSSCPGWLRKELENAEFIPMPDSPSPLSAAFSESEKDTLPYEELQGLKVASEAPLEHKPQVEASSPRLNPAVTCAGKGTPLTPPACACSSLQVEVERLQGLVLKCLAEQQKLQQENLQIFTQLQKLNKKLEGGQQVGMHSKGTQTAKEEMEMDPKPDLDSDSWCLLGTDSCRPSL

[2] = biological target: Serine/threonine-protein kinase PLK1 (Homo sapiens) (UniProt P53350); details: at 0.1 µM
Sequence of Serine/threonine-protein kinase PLK1 (Homo sapiens) (P53350 whole entry): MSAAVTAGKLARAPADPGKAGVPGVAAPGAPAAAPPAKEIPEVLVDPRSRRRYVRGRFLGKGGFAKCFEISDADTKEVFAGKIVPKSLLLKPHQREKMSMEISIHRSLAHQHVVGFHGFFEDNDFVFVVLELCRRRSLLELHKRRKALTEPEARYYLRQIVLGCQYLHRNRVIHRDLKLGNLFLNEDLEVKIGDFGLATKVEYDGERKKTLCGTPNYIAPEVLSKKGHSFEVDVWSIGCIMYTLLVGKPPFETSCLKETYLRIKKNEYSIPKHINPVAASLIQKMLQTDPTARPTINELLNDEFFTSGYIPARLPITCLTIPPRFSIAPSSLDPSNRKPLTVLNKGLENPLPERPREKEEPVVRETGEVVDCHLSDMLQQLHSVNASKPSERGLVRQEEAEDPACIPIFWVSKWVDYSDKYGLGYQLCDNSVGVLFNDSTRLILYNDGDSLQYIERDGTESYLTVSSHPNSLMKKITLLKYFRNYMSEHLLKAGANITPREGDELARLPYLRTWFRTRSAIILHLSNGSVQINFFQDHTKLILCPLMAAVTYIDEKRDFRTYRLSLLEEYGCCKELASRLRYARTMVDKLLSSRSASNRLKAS

[3] = biological target: Serine/threonine-protein kinase PLK1 (Homo sapiens) (UniProt P53350); details: at 1 µM
[4] = biological target: T2, Dual specificity protein kinase TTK (Homo sapiens) (UniProt P33981); details: at 0.1 µM
T2 sequence (whole entry): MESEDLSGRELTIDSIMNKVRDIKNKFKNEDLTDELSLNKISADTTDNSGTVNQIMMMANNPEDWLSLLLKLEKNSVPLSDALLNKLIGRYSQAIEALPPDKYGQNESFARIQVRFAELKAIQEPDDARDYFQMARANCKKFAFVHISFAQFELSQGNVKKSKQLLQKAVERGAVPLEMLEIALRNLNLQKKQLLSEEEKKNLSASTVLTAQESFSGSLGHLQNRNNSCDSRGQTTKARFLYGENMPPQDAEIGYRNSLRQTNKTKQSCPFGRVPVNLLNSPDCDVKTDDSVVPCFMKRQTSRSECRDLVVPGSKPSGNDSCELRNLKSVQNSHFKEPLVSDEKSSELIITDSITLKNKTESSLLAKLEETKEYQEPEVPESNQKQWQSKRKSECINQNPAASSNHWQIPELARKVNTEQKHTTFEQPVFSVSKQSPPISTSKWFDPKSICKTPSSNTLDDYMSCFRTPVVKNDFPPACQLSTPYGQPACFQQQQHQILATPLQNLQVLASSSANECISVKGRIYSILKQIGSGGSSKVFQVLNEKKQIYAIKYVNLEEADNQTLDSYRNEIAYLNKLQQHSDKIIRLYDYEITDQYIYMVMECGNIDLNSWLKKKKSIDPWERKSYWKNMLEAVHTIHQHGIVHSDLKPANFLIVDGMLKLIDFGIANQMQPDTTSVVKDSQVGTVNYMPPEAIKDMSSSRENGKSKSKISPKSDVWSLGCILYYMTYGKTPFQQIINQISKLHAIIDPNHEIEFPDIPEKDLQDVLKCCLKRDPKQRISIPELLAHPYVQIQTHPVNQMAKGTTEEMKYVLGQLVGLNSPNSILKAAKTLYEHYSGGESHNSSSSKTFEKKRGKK

[5] = tested on: T3, Receptor-type tyrosine-protein kinase FLT3 (Homo sapiens), P36888 [D835Y]; details: at 1 µM
T3 sequence (whole entry): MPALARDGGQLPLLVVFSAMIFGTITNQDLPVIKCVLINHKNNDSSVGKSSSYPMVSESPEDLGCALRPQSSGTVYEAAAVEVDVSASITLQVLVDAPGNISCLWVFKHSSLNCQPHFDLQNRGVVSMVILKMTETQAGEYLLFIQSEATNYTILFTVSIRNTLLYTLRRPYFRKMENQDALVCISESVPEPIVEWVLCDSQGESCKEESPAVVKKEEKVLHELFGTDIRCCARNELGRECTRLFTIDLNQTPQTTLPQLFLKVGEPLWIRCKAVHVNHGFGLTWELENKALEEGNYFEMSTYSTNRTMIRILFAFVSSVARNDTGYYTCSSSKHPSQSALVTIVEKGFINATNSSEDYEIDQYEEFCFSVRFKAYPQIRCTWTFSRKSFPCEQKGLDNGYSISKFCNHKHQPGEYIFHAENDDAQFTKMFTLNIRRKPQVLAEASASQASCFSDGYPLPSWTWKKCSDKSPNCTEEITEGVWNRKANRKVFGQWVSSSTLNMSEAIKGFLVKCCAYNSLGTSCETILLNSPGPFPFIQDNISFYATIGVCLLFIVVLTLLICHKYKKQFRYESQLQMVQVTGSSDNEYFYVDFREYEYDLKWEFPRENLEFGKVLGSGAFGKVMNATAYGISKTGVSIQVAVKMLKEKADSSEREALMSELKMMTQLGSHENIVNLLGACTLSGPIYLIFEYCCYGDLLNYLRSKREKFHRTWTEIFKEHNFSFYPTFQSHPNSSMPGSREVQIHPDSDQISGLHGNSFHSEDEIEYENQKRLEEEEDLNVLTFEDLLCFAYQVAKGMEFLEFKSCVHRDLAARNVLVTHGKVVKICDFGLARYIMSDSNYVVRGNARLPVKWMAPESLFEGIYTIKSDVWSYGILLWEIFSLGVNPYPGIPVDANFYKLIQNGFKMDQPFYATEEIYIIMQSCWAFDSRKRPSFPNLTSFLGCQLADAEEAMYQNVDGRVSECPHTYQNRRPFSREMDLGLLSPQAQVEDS

[6] = biological target: Vascular endothelial growth factor receptor 3 (Homo sapiens) (UniProt P35916); details: at 0.1 µM
[7] = biological target: Vascular endothelial growth factor receptor 3 (Homo sapiens) (UniProt P35916); details: at 1 µM
[8] = biological target: Macrophage colony-stimulating factor 1 receptor (Homo sapiens) (UniProt P07333); details: at 0.1 µM
Sequence of Macrophage colony-stimulating factor 1 receptor (Homo sapiens) (P07333 whole entry): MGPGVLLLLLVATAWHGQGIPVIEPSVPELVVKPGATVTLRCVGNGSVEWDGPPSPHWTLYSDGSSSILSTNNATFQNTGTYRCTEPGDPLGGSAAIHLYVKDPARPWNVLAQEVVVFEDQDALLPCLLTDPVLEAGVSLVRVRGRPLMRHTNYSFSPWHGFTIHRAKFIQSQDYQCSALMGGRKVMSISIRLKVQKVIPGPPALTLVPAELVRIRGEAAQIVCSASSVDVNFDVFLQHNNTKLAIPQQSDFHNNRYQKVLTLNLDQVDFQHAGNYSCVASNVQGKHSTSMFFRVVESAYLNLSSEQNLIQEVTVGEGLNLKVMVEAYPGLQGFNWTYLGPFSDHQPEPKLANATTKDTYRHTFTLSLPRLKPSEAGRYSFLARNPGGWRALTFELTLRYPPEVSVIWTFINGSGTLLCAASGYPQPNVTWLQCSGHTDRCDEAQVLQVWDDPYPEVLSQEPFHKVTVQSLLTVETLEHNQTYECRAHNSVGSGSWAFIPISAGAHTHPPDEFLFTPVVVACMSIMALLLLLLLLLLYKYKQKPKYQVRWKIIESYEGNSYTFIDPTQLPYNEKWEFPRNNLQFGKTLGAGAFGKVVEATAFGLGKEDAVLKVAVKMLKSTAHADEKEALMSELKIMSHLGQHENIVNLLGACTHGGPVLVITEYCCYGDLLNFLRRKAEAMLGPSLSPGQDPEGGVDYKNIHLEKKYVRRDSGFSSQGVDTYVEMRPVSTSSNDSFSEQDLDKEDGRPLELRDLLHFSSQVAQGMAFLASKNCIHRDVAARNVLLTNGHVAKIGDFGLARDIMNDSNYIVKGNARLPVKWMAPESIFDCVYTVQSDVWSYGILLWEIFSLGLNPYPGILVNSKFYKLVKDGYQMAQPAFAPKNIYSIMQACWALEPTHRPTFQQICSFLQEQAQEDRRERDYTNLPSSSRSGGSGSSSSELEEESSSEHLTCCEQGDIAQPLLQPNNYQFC

[9] = biological target: Macrophage colony-stimulating factor 1 receptor (Homo sapiens) (UniProt P07333); details: at 1 µM
[10] = biological target: Tyrosine-protein kinase Fyn (Homo sapiens) (UniProt P06241); details: at 0.1 µM
Sequence of Tyrosine-protein kinase Fyn (Homo sapiens) (P06241 2-537 limits assumed): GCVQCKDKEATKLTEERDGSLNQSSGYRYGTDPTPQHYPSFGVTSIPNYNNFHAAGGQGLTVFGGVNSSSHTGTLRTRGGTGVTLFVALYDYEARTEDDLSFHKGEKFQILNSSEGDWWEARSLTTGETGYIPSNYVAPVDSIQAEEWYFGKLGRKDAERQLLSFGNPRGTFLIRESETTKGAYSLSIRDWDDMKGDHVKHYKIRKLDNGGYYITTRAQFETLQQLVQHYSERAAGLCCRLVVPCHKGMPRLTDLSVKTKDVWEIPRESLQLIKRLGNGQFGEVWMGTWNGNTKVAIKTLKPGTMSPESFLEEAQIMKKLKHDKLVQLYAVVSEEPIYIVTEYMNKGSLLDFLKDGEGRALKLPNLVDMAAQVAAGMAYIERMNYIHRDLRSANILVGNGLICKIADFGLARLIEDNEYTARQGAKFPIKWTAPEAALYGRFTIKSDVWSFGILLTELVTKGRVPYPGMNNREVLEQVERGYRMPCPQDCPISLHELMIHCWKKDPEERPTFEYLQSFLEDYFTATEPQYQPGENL

[11] = biological target: Tyrosine-protein kinase Fyn (Homo sapiens) (UniProt P06241); details: at 1 µM
[12] = biological target: Tyrosine-protein kinase HCK (Homo sapiens) (UniProt P08631); details: at 0.1 µM
[13] = biological target: Tyrosine-protein kinase HCK (Homo sapiens) (UniProt P08631); details: at 1 µM
[14] = biological target: Insulin-like growth factor 1 receptor (Homo sapiens) (UniProt P08069); details: at 0.1 µM
Sequence of Insulin-like growth factor 1 receptor (Homo sapiens) (P08069 31-736 limits assumed): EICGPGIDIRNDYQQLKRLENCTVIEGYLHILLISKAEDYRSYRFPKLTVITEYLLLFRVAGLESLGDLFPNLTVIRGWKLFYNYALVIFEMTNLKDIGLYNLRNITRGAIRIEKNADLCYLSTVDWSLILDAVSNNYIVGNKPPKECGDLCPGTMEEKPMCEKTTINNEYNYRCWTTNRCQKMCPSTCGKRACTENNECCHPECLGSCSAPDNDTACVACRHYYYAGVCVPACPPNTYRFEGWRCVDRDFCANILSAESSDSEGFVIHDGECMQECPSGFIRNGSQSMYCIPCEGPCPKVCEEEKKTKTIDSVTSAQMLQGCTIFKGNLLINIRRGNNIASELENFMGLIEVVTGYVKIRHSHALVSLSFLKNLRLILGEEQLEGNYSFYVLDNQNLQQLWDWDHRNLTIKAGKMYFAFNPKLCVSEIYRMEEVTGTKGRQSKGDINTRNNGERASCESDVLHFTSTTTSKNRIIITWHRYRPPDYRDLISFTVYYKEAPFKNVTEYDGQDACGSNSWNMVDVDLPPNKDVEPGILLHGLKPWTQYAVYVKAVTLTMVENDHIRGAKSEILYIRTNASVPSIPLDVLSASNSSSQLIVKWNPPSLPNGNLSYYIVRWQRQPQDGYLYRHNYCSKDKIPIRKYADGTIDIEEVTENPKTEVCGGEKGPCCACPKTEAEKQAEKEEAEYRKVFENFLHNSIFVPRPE
Sequence of Insulin-like growth factor 1 receptor (Homo sapiens) (P08069 741-1367 limits assumed): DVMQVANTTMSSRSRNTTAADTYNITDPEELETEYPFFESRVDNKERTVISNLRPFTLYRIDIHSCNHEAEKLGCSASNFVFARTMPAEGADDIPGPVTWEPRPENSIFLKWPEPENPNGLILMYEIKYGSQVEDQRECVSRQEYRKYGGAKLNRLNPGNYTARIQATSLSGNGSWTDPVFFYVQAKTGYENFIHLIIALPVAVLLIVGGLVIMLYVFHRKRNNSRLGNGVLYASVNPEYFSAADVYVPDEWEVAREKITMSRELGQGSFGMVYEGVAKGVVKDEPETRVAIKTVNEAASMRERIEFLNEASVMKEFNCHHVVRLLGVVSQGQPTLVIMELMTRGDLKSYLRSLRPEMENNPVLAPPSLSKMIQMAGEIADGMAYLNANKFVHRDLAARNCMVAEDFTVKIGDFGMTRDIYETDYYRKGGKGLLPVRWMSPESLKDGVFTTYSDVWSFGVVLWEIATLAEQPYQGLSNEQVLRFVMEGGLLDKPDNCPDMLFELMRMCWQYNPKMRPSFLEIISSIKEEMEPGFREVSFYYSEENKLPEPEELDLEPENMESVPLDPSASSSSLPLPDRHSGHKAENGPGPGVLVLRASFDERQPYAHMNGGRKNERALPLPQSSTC

[15] = biological target: Insulin-like growth factor 1 receptor (Homo sapiens) (UniProt P08069); details: at 1 µM
[16] = biological target: Insulin receptor (Homo sapiens) (UniProt P06213); details: at 0.1 µM
[17] = biological target: Insulin receptor (Homo sapiens) (UniProt P06213); details: at 1 µM
[18] = biological target: Insulin receptor-related protein (Homo sapiens) (UniProt P14616); details: at 0.1 µM
Sequence of Insulin receptor-related protein (Homo sapiens) (P14616 27-742 limits assumed): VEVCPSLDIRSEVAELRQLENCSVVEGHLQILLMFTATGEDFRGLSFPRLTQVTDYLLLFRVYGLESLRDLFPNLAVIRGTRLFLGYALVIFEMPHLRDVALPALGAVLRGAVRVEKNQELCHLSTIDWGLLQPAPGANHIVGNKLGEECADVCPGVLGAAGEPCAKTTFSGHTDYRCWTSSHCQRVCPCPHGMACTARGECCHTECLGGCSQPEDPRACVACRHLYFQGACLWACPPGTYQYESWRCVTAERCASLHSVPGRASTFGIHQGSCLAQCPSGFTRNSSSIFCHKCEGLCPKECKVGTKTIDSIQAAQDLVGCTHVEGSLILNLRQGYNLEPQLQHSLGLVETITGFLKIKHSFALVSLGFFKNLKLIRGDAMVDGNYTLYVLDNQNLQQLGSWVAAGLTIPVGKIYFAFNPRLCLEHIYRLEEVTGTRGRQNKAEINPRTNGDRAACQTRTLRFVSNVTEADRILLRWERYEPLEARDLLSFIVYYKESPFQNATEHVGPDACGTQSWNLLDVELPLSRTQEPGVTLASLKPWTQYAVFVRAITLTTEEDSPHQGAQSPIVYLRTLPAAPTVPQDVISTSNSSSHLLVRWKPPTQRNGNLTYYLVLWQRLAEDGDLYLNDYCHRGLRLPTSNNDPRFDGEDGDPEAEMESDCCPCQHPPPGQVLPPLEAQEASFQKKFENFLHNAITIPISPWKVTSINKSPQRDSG
Sequence of Insulin receptor-related protein (Homo sapiens) (P14616 747-1297 limits assumed): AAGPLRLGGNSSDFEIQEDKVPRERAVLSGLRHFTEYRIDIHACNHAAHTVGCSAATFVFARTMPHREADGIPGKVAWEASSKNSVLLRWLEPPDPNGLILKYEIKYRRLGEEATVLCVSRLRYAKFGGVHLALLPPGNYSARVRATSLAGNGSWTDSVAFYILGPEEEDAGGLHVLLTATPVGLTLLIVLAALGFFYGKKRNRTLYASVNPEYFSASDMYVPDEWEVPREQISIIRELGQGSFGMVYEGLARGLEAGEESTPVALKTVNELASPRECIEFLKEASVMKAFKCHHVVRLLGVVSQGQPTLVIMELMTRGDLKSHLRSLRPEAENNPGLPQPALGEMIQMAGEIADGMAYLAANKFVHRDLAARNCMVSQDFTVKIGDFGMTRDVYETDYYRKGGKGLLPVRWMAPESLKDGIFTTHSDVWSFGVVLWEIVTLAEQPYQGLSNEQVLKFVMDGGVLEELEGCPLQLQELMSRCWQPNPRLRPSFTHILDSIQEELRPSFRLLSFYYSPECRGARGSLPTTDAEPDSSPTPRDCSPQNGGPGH

[19] = biological target: Insulin receptor-related protein (Homo sapiens) (UniProt P14616); details: at 1 µM
[20] = biological target: T4, Tyrosine-protein kinase ITK/TSK (Homo sapiens) (UniProt Q08881); details: at 0.1 µM;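 also: mean percent inhibition of ITK from the GSK PKIS screen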
T4 sequence (whole entry): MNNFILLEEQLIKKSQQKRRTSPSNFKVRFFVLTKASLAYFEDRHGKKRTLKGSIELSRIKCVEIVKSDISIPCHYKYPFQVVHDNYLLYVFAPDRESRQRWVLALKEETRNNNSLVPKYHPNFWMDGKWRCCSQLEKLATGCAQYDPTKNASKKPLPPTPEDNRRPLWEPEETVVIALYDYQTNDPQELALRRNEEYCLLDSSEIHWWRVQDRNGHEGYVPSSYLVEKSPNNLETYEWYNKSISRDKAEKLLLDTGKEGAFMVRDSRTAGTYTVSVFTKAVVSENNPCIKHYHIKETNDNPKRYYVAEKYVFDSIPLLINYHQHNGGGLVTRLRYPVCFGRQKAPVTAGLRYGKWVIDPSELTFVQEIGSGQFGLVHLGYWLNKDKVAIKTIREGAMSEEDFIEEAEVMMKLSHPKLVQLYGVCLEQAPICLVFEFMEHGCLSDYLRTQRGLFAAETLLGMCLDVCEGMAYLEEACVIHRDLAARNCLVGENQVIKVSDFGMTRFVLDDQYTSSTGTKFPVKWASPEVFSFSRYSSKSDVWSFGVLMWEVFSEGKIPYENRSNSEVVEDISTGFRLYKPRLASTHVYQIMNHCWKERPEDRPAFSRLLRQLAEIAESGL

Structure (SMILES)	inhibition [1]	inhibition [2]	inhibition [3]	inhibition [4]	inhibition [5]	inhibition [6]	inhibition [7]	inhibition [8]	inhibition [9]	inhibition [10]	inhibition [11]	inhibition [12]	inhibition [13]	inhibition [14]	inhibition [15]	inhibition [16]	inhibition [17]	inhibition [18]	inhibition [19]	inhibition [20]
CCC(=O)Nc1ccc(C)c(-c2ccc(C(=O)NCC3CC3)cc2)c1	10.2%	5.02%	4.61%	8.14%	3.02%	3.63%	-1.74%	-2.39%	2.95%	1.58%	4.1%	5.93%	4.04%	3.84%	1.32%	4.28%	5.36%	0%	1.59%	-0.06%
NC(=O)Cc1ccccc1Oc1nccc(-c2c(-c3ccc(F)cc3)ncn2C2CCNCC2)n1	1.22%	3.44%	2.54%	5.28%	1.28%	1.36%	-0.28%	0.18%	1.47%	2.4%	2.13%	2.65%	5.75%	3.37%	3.6%	5.96%	6.34%	0.84%	1.69%	1.33%
O=C(Nc1n[nH]c2cc(-c3cc(F)ccc3F)ccc12)C1CC1	10.9%	4.33%	3.61%	8.84%	-2.14%	0.33%	1.03%	-1.77%	2.78%	2.47%	6.73%	7.73%	8.12%	0.54%	2.05%	7.13%	4.97%	1.56%	0.94%	2.16%
CS(=O)(=O)CCNCc1cc(-c2cc3c(Nc4ccc(OCc5cccc(F)c5)c(Cl)c4)ncnc3s2)cs1	8.5%	6.1%	8.12%	9.23%	5.05%	1.58%	-1.31%	7.21%	7.82%	0.55%	2.71%	6.52%	7.87%	5.7%	4.5%	11.5%	4.74%	1.69%	2.82%	1.89%
Fc1ccc(-c2ncn(C3CCNCC3)c2-c2ccnc(Oc3ccc4c(c3)OCO4)n2)cc1	7.95%	4.77%	3.7%	7.25%	-0.75%	3.31%	5.76%	2.5%	12.1%	1.06%	3.17%	6.2%	10.9%	0.4%	2.16%	2.85%	3.42%	3.09%	3.51%	1.6%
COc1cc(Nc2ncc(-c3ccccc3)o2)cc(OC)c1OC	8.49%	-0.55%	2.1%	5.82%	63.1%	7.69%	36.7%	20.1%	57.6%	6.4%	37.5%	3.3%	31.2%	1.91%	2.07%	4.48%	-0.22%	-2.58%	-1.95%	-0.21%
